Screening data as filed in PubChem BioAssay.
ALDH1A1 inh: inhibitors of human aldehyde dehydrogenase 1A1 | P00352 | Purified ALDH1A1, NADH fluorescence, propionaldehyde substrate | Potency, µM (doses to about 75.3 µM), actives largely listed as inhibitors | hit rate 7.3% among 220,000 | AID 1030; active = well fitted inhibition curve with a large enough effect, not every such curve was filed as active; inconclusive = small, poorly fitted or top-dose-only effect, or another doubt; inactive = no such curve, though single readings can be large or run the other way
Target sequence (P00352 whole entry, looked up): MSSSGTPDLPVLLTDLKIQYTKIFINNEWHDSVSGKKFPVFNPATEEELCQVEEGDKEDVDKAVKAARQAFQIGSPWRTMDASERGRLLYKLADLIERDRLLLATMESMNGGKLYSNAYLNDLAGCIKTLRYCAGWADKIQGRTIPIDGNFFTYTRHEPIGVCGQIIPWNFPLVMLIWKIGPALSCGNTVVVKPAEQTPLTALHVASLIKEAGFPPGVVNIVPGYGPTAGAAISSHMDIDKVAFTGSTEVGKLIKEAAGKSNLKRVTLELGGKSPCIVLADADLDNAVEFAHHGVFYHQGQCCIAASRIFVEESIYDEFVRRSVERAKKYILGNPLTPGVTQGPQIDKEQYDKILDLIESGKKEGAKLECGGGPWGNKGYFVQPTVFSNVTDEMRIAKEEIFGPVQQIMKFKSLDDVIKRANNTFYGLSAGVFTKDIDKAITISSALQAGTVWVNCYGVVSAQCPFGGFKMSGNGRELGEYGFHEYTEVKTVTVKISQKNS
IMPase cell inh: cell-permeable inhibitors of inositol monophosphatase (IMPase); CHO-M1 cells, IP1 accumulation, HTRF TR-FRET ratio; inhibition (IP1 accumulation), % at 46.1 µM; 120,000 tested, under 10 active; active = well fitted curve in the direction sought with a large enough effect in the signal ratio, not every such curve was filed as active; inconclusive = small, poorly fitted or top-dose-only effect, or a change in a side signal; inactive = no such curve, though single readings can be large or run the other way; the % refers to the signal ratio;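 also: cells stimulated with carbachol in lithium chloride buffer; higher means more IMPase inhibition seen as more IP1 and lower FRET ratio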
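Cellular IMPase inhibition is scored as a rise in cytosolic IP1, detected by competitive TR-FRET between d2-labelled IP1 and a europium anti-IP1 antibody. M1-expressing CHO cells were stimulated with carbachol for 30 min at 37C, with lithium (50 mM LiCl) present in the buffer.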
12-hLO inh: inhibitors of human 12-lipoxygenase (ALOX12); hit rate 0.12% among 150,000; Potency, µM (doses to about 57.1 µM), hits mostly inhibitors; AID 1452; purified 12-hLO, xylenol orange hydroperoxide absorbance; also: nearly all actives have a fitted effect of over 55% in size
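Hydroperoxide output read as Fe(III)-xylenol orange absorbance, 573-to-405 nm ratio, after 30 min reaction with 40 uM arachidonic acid. Enzyme: 150 nM purified human 12hLO, 15 min compound preincubation; 25 mM Hepes pH 7.0, room temperature.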
NPSR antagonist: antagonists of human neuropeptide S receptor cAMP signaling | Q6W5P4 | CHO-NPSR cells, cAMP TR-FRET, antagonist mode | Potency, µM (highest dose often 38.3 µM), actives largely listed as inhibitors | hit rate 1% among 220,000; also: nearly all actives have a fitted effect of over 50% in size
IMPase Li cell: IMPase inhibition in cells with lithium potentiation. Potency, µM (series often up to 59.4 µM), actives largely listed as inhibitors. CHO-M1 cells, IP1 TR-FRET (IP-One), carbachol + lithium. hit rate 0.35% among 210,000. AID 1457;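 also: IP1 builds up when IMPase is blocked and the TR-FRET signal falls; nearly all actives have a fitted effect of over 50% in size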
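Test compounds were applied to CHO-M1 cells previously cultured for 16–30 h at 2000 per well. A small lithium amount accompanied them; after 30 min at 37C, IP1 was quantified by TR-FRET.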
HPGD block: blocks human HPGD enzyme activity; AID 894; purified HPGD, NADH fluorescence kinetic, PGE2 substrate; Potency, µM, most hits filed as inhibitors; hit rate 4.3% among 150,000; active = well fitted inhibition curve with a large enough effect, not every such curve was filed as active; inconclusive = small, poorly fitted or top-dose-only effect, or another doubt; inactive = no such curve, though single readings can be large or run the other way
Target sequence (P15428 whole entry, looked up): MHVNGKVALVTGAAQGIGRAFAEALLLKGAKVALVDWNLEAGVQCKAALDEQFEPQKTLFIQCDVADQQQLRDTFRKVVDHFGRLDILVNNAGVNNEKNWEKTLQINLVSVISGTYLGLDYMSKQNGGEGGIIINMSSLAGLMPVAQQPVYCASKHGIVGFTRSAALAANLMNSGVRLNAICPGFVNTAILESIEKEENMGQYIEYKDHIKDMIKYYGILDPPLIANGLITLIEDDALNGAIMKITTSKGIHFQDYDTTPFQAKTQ
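20 nM HPGD preincubated 15 min at room temperature with compound in 50 mM Tris-HCl pH 8, 0.01% Tween 20. Started with 1 mM NAD+ and 30 uM prostaglandin E2; NADH fluorescence (360/450 nm) read 5 times over 30-s intervals, last minus first.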
A number is an active result; – = inactive; ? = inconclusive; · = no result shown; [ ] = dose if it differs, or a comment. Shown are actives, neighbours in structure and some others; about 8.9% of the full set was active somewhere. Unless noted, calls follow the shape of the dose curve; as a rule, active = well fitted curve in the direction sought with a large enough effect; inconclusive = small, poorly fitted or top-dose-only effect, or another doubt; inactive = no such curve, though single readings can be large; an effect the other way counts as inactive or inconclusive.

SMILES | ALDH1A1 inh | IMPase cell inh | 12-hLO inh | NPSR antagonist | IMPase Li cell | HPGD block
Cc1noc(/C=C/N(C)C)c1S(=O)(=O)N(C)CC(=O)N1CCc2ccccc21 | – | – | – | – | – | –
Cc1cccc(N2CCN(C(=O)CN3C(=O)NC(C)(C)C3=O)CC2)c1C | – | · | · | – | · | ·
CCN(CC)S(=O)(=O)c1cc(NC(=O)C(C)N2CCN(c3ccccn3)CC2)ccc1C (centres undefined) | ? | · | · | – | – | ·
Cc1ccc(NC(=S)NCCC2=CCCCC2)cc1 | – | · | · | – | – | ·
CCOc1ccc(-n2c(C)cc(C(=O)CCl)c2C)cc1 | 0.11µM | · | · | – | – | ·
CCOC(=O)C1(CCCc2ccccc2)CCN(C(=O)c2ccoc2)CC1 | 4µM | · | · | – | – | ·
c1ccc(CCc2nc(-c3ccccc3)no2)cc1 | – | – | – | – | – | –
CCC(O)c1cc2c(cc1NC(=O)c1cccs1)OCCO2 (centres undefined) | – | – | – | – | – | –
COc1ccc(-c2nc(C)sc2C)cc1 | ? | · | – | – | – | 28µM
Cn1cc(/C=C2/SC(=O)N(c3ccccc3)C2=O)c2ccccc21 | – | – | – | – | – | –
CN(C)c1ccc(NC(=O)CSc2nc3ccccc3c(=O)n2C2CCCCC2)cc1 | 7.1µM | – | – | – | – | –
O=C(c1cc2c(s1)-c1ccccc1OC2)N1CCN(c2ccccc2)CC1 | ? | ? | – | – | 7.9µM | ?
COC(c1ccccc1Br)C(C)/C=C/CCO (centres undefined) | 3.2µM | · | · | · | · | ·
Clc1cccc(CN2CCN(c3nc4nonc4nc3NC3CC3)CC2)c1 | – | · | · | – | – | ·
COc1ccc(NC(=O)Nc2nnc(CC(=O)Nc3ccccc3)s2)cc1 | · | · | · | – | · | ·
O=c1c2cccnc2n(-c2ccccc2)n1Cc1ccc(Cl)cc1 | ? | · | · | – | – | ·
COc1ccc(N2C(=O)CC(Sc3n[nH]c(-c4cccc(C)c4)n3)C2=O)cc1 (centres undefined) | · | · | · | – | · | ·
CC/C=C\C/C=C\C/C=C\C/C=C\C/C=C\CCCC(=O)O | – | · | – | · | – | –
O=S(=O)(Nc1cc(S(=O)(=O)N2CCOCC2)ccc1N1CCOCC1)c1ccc2c(c1)OCCO2 | – | · | · | – | – | ·
O=C(CSc1nnc(-c2ccc(Cl)cc2)n1Cc1ccco1)NCc1ccc2c(c1)OCO2 | ? | – | – | ? | – | –
CCOc1ccc(OCC(=O)c2c(O)c3ccccc3oc2=O)cc1 | 8.91µM | – | – | – | – | 12.6µM
Nc1ccc2c(c1)Cc1cc([N+](=O)[O-])ccc1-2 | – | · | · | – | – | ·
OC(CN1CCN(Cc2ccccc2)CC1)c1ccccc1 (centres undefined) | – | · | · | – | – | ·
COc1ccc(-n2c(Cc3cccn3C)nnc2SCC(N)=O)cc1 | – | – | – | – | – | –
CCOC(=O)C1=C(C)N(C)C(=O)NC1c1c(C)nn(-c2ccccc2)c1C (centres undefined) | – | – | – | – | – | –
SMILES | ALDH1A1 inh | IMPase cell inh | 12-hLO inh | NPSR antagonist | IMPase Li cell | HPGD block
CC(C)COC(=O)n1c(SCC(=O)N(C)C)nc2ccccc21 | – | – | – | – | – | –
CC(C)C(C(=O)NC(C)(C)C)N1C(=O)c2ccccc2C1=O (centres undefined) | – | – | – | – | – | –
Cc1ccc(C(C)n2cc(C(=O)NCc3cccnc3)nn2)cc1 (centres undefined) | 11µM | – | – | ? | – | –
COC(=O)C1C(c2ccc(OC)c(OC)c2)NC(c2ccc(OC)c(OC)c2)C(C(=O)OC)S1(=O)=O (centres undefined) | – | – | – | – | – | –
COC(=O)c1cc(=O)n(Cc2cccs2)c(=Nc2ccc(F)cc2)s1 | 10µM | · | · | ? | – | ·
CSc1sc(C(=O)NCC2CC2)c(-c2cccs2)c1C#N | 8.9µM | · | · | – | · | ·
CC[C@@H](Nc1ncnc2c1oc1ccccc12)C(=O)O | · | · | · | –[7.67 µM] | · | ·
CCOC(=O)c1ccc(NS(=O)(=O)c2ccc(SC)cc2)cc1 | ? | – | – | ? | – | –
CN1CCN(CCC(=O)N/N=C/c2cc([N+](=O)[O-])ccc2O)CC1 | – | · | – | – | – | –
Cc1ccc(N(CC(O)COCc2ccco2)S(=O)(=O)c2ccc(C)cc2)cc1 (centres undefined) | 3.2µM | – | ? | ? | – | –
O=C1C(=O)N(CC(=O)N2CCCC2)c2ccccc21 | 3.55µM | · | · | – | – | ·
O=C(COC(=O)Cc1ccsc1)NCC12CC3CC(CC(C3)C1)C2 | ? | – | – | – | – | –
COc1c2c(c(C(=O)/C=C/C(C)=C/c3ccccc3)c3c1OCO3)CCN(C)C2 | – | · | · | · | – | –
Cn1ccnc1Sc1cc(NCCCO)c([N+](=O)[O-])c2nonc12 | – | · | · | – | – | ·
CN(C)c1oc(-c2ccccc2Cl)nc1C#N | ? | ? | – | – | – | –
CC(=O)Nc1cccc(NC(=O)CSc2nnnn2C(C)C)c1 | 14.1µM | – | – | – | – | –
COc1ccc(NC(=O)c2cnc(C)cn2)cc1-n1cnnn1 | – | – | – | – | – | –
Cc1nn(-c2ccccc2)c2c1C1(C(=O)Nc3ccccc31)N1C(=N2)Sc2ccccc21 (centres undefined) | – | – | – | ? | – | –
CCOCC(=O)Nc1nc2c(s1)C(=O)CC(C)(C)C2 | ? | ? | – | – | – | ?
Oc1ccc(-c2csc(Nc3ncccn3)n2)cc1O | ? | · | · | – | – | ·
COc1ccc(C(=O)Nc2cc(Cl)ccc2OC(=O)c2ccc(OC)cc2)cc1 | 1µM | – | – | – | – | –
CCOC(=O)C1CCCN(S(=O)(=O)c2ccc(Br)c(OC)c2)C1 (centres undefined) | 11.2µM | – | – | – | – | –
Cc1ccc(CNC(=O)CN2CCCC(C)C2)cc1 (centres undefined) | – | – | – | – | – | 14µM
Cc1ccc(C2C(C#N)=C(N)N(c3cccnc3)C3=C2C(=O)CCC3)s1 (centres undefined) | – | · | · | – | – | ·
O/N=C(\c1ccc(Cl)cc1Cl)c1ncc(C(F)(F)F)cc1Cl | ? | – | – | ? | – | 25µM
SMILES | ALDH1A1 inh | IMPase cell inh | 12-hLO inh | NPSR antagonist | IMPase Li cell | HPGD block
CC1CN=C(N(C(=O)Nc2ccccc2)c2ccc(S(=O)(=O)N3CCOCC3)cc2)S1 (centres undefined) | – | – | – | – | – | 20µM
Cc1cc(C)n(CCCO)c(=O)c1C#N | – | – | – | – | – | –
Cc1nn(Cc2ccccc2)c(Cl)c1C(=O)OC(C)C#N (centres undefined) | 22.4µM | · | · | – | – | ·
COc1ccc(-c2ccc3ccccc3n2)cc1OC | ? | · | · | – | – | ·
O=C(O)c1ccccc1C(=O)N1CCN(c2ccccc2)CC1 | 15.8µM | – | – | – | – | –
CCOC(=O)c1c(-c2ccc(OC)cc2)csc1NC(=O)CCN1C(=O)c2ccccc2C1=O | 35µM | – | – | – | – | 28µM
COc1ccccc1-n1cc(-c2ccc(Cl)cc2)[nH]c1=O | 11µM | – | – | – | – | –
CN(C)N1C(N)=C(C#N)C(c2cccs2)C2=C1CC(C)(C)CC2=O (centres undefined) | 10µM | · | · | – | – | ·
O=C(CSc1nc2ccccc2c(=O)n1Cc1ccco1)NCc1ccco1 | 25µM | – | – | – | – | –
